Among the data in PubChem BioAssay are composite z-score and z-score values, retold here.

Calls of active or inactive are those of the source.

Assay [1] is described as follows: small molecules captured by biotinylated probe aFSTL3 – biochemical, small-molecule microarray, fluorescence 635/667, stem cell growth factor project, primary screen (AID 1064).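 Also: measures binding of the biotinylated anti-FSTL3 antibody to printed compounds.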 As to conditions: higher = more signal.
The nature of assay [2]: binders from COS7 lysate, DM2A8 probe, primary screen, torsin A project, cell lysate, small-molecule microarray, fluorescence 635/667 (AID 1065). As to conditions: higher = more signal, COS7 lysate expressing mutant human TOR1A.
Assay [3] in a line: small molecules captured by biotinylated probe aFGF2 – biochemical, small-molecule microarray, fluorescence 635/667, stem cell growth factor project, primary screen (AID 1067).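 Also: measures binding of biotinylated aFGF2 protein to printed compounds on slides; z-score merges feature fluorescence and signal-to-noise across triplicate slides.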 As to conditions: higher = more signal.
Assay [4] can be described thus: small molecules captured by biotinylated probe aFGF10 – biochemical, small-molecule microarray, fluorescence 635/667, stem cell growth factor project, primary screen (AID 1071).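 Also: score merges 667 nm spot intensity and signal to noise from triplicate slides.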 Conditions: higher = more signal.
Assay [5] concerns the target Neurogenic locus notch homolog protein 2 (Homo sapiens) (UniProt Q04721). Kind of assay: small molecules binding Notch2 protein – biochemical, small-molecule microarray, 635 nm fluorescence, stem cell growth factors, primary screen (AID 1073). Conditions: higher = more signal.
The target in assay [6] is Pro-neuregulin-1, membrane-bound isoform (Homo sapiens) (UniProt Q02297). Kind of assay: small molecules binding neuregulin-1 protein – biochemical, small-molecule microarray, fluorescence 635/667, psychiatric disease protein project, primary screen (AID 1075).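 Also: score combines 667 nm spot fluorescence with signal to noise.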 Conditions: NRG1 binding, 635 nm fluorescence, higher = more signal.
Assay [7] has as its system Neuregulin-1 EGF-like domain. The assay can be described thus: small molecules binding NRG1 EGF domain – biochemical, small-molecule microarray, 635 nm fluorescence, primary screen (AID 1081).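 Also: binding of the protein to compounds printed on small-molecule microarray slides.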 Conditions: higher = more signal.
The nature of assay [8]: FRG1 expression reporter modulators in myotubes – cell-based, C2C12 myotubes, firefly/Renilla luciferase, luminescence, FRG1 inhibition for FSHD, primary screen (AID 1084). Conditions: FRG1 promoter luciferase, higher = more signal, called active from +8 up or from −8 down.
The nature of assay [9]: small molecules captured by biotinylated probe aFST – biochemical, small-molecule microarray, fluorescence 635/667, stem cell growth factor project, primary screen (AID 1086).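 Also: score merges 667 nm fluorescence with signal-to-noise of each printed compound spot.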 As to conditions: higher = more signal.
A short description of assay [10]: binders of probe aHhip on microarray, primary screen, stem cell growth factor project, biochemical, small-molecule microarray, fluorescence 635/667 (AID 1087).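 Also: score merges spot fluorescence at 667nm with spot signal to noise ratio.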 As to conditions: higher = more signal.
The subject of assay [11] is PRMT1 (protein arginine N-methyltransferase 1). The assay can be described thus: small molecules binding arginine methyltransferase PRMT1 – biochemical, small-molecule microarray, 635 nm fluorescence, primary screen (AID 1088).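 Also: binding of Prmt1 protein to compounds spotted on small-molecule microarray slides.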 As to conditions: higher = more signal.
Assay [12] can be described thus: growth effects on S. cerevisiae YJM789 – YJM789 clinical isolate, OD600, 24 h, basal, primary screen (AID 1089).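 Also: growth of clinical yeast isolate S. cerevisiae YJM 789 seeded 1000 cells per well; test concentration not given here.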 As to conditions: higher = more signal, called active from +8 up or from −8 down.
A short description of assay [13]: S. pombe growth modifiers, basal conditions – strain 972, OD600, 24 h, no modulator, primary screen (AID 1090).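 Also: basal condition with compound alone and no growth modifier present; test concentration not given here.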 Conditions: S. pombe 972 growth, higher = more signal, called active from +8 up or from −8 down.
Assay [14] can be described thus: budding yeast growth modifiers under rapamycin – strain BY4716, OD600, 96 h, primary screen (AID 1091). Also: test concentration not given here. Conditions: S. cerevisiae BY4716 + rapamycin, higher = more signal, called active from +8 up or from −8 down.
Assay [15] concerns the target Torsin-1A-interacting protein 2 (Homo sapiens) (UniProt Q8NFQ8). The assay can be described thus: small molecules binding lysate-expressed LULL1 – cell lysate, human LULL1 lysate, 635/667 nm fluorescence, primary screen (AID 1092).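 Also: probe is lysate of COS7 cells overexpressing human LULL1; score merges per-feature 667 nm fluorescence with signal-to-noise.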 As to conditions: small-molecule microarray, hLULL1 lysate binding, 635 nm fluorescence; higher = more signal.
The nature of assay [16]: optical density change of DRC41 E. coli – strain DRC41, OD650, 24 h, E. coli filamentation project, primary screen (AID 1093).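 Also: MC1000 strain lacking acrAB efflux and sulA so SOS filamentation is blocked; test concentration not given here.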 Conditions: E. coli DRC41 growth, higher = more signal, called active from +8 up or from −8 down.
A short description of assay [17]: probe aLefty2 binding to arrayed compounds – biochemical, biotinylated probe, 635/667 nm fluorescence, primary screen (AID 1094).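 Also: score merges spot fluorescence near 667 nm with spot signal-to-noise ratio.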 As to conditions: small-molecule microarray, higher = more signal.
Assay [18] has as its system Noggin (protein binding on small-molecule microarray). The assay can be described thus: small molecules binding Noggin protein – biochemical, 635/667 nm fluorescence, primary screen (AID 1095).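 Also: score merges 667 nm feature fluorescence with signal to noise over triplicate slides.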 Conditions: 635 nm fluorescence, higher = more signal.
The target in assay [19] is Neurogenic locus notch homolog protein 3 (Homo sapiens) (UniProt Q9UM47). The assay can be described thus: small molecules binding NOTCH3 protein – biochemical, 635/667 nm fluorescence, primary screen (AID 1096). Conditions: small-molecule microarray, 635 nm fluorescence, higher = more signal.
A short description of assay [20]: probe aEGFR binding to arrayed compounds – biochemical, biotinylated probe, 635/667 nm fluorescence, primary screen (AID 1097).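 Also: probe is a biotinylated anti-EGFR antibody binding compounds printed on slides; score combines fluorescence near 667 nm and signal to noise of each spot.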 As to conditions: small-molecule microarray, higher = more signal.

Chain of Pro-neuregulin-1, membrane-bound isoform (Homo sapiens) (Q02297 whole entry, looked up, the tested form may be a part, canonical isoform): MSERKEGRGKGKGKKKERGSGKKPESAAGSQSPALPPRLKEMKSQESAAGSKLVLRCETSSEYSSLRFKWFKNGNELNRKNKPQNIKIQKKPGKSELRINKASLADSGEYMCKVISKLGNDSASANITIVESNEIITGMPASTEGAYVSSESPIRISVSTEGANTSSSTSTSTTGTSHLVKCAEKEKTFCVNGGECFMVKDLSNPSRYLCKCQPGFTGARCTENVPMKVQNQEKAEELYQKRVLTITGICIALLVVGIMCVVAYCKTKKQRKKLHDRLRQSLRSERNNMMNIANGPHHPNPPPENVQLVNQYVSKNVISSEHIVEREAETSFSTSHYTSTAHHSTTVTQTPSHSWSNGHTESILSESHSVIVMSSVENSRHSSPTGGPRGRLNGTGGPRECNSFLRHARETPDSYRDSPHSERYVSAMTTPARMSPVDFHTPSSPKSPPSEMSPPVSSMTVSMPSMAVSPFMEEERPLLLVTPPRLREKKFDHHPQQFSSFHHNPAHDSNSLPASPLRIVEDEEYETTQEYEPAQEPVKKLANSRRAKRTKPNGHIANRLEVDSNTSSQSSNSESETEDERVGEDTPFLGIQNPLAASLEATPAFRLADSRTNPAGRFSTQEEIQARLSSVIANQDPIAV
Chain of Neurogenic locus notch homolog protein 2 (Homo sapiens) (Q04721 whole entry, looked up, canonical isoform): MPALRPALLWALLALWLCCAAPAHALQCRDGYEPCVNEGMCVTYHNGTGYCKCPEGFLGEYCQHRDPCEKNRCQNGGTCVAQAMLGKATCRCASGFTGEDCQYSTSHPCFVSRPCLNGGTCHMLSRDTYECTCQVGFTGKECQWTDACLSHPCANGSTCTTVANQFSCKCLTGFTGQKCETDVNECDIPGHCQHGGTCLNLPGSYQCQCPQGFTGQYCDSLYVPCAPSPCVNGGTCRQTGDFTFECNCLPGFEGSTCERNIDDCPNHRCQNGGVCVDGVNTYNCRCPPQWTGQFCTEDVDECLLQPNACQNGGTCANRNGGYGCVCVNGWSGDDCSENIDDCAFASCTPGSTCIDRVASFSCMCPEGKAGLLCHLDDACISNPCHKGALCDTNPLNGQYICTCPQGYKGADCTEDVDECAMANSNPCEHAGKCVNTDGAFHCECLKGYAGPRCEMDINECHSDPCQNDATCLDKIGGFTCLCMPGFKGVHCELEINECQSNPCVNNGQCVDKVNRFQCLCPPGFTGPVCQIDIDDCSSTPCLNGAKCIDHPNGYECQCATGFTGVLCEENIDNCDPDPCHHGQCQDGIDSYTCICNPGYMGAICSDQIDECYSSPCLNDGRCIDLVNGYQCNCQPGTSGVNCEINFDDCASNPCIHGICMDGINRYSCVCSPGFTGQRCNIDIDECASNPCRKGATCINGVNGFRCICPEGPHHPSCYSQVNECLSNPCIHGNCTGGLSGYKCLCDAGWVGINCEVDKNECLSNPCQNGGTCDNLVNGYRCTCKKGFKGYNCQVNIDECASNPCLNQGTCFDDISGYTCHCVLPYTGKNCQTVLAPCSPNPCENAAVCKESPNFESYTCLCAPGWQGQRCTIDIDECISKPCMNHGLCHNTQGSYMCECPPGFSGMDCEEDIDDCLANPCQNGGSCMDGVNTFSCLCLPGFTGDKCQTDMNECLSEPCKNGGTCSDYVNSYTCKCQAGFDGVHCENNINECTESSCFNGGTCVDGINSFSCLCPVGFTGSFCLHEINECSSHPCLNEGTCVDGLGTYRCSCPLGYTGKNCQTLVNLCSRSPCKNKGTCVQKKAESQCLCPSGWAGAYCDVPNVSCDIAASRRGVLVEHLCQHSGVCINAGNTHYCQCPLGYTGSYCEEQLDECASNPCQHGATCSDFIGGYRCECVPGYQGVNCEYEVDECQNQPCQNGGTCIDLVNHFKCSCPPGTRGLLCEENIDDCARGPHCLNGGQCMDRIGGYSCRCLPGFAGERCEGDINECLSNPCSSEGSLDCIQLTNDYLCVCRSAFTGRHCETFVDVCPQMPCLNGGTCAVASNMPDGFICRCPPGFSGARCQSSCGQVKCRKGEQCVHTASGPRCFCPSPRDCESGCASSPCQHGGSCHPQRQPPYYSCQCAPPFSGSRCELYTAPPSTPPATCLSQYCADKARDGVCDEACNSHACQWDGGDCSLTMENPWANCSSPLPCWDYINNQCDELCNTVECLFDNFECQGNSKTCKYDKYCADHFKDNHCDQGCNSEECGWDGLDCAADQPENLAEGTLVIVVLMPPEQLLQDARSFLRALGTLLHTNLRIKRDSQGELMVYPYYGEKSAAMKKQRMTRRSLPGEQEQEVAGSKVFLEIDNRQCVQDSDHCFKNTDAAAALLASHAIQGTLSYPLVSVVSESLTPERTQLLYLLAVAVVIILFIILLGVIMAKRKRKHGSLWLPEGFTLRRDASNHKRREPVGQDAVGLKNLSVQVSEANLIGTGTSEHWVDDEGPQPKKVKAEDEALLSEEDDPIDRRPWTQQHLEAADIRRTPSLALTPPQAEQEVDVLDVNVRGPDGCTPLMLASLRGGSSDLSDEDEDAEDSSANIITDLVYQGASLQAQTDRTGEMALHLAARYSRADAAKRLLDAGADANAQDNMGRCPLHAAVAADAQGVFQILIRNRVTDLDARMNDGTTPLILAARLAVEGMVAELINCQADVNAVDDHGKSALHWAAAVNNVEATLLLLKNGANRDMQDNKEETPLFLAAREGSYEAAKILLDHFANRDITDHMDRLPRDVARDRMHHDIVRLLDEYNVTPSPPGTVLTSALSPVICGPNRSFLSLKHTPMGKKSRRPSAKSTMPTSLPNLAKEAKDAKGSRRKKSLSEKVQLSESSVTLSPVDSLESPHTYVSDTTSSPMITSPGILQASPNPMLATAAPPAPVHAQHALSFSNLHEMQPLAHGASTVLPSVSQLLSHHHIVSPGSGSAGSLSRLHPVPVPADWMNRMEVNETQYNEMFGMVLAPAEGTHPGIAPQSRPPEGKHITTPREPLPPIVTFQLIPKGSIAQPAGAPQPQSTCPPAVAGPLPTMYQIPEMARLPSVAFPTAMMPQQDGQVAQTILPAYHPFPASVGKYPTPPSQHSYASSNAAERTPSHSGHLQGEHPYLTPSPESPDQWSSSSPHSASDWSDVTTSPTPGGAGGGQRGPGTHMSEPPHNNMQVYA
Chain of Torsin-1A-interacting protein 2 (Homo sapiens) (Q8NFQ8 whole entry, looked up): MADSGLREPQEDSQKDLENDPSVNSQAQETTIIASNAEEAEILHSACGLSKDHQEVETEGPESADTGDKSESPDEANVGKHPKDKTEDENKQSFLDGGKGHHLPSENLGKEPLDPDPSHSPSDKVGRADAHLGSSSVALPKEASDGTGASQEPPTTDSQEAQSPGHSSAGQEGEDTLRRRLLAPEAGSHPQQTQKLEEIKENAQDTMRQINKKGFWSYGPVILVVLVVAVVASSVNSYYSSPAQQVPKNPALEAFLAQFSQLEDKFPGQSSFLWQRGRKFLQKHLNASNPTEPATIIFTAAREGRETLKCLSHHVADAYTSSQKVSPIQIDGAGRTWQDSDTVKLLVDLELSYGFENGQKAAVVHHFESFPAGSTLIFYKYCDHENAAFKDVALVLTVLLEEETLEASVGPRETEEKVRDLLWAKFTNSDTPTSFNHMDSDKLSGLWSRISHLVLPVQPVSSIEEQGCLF

As for `COc1ccc([Si](C)(C)[C@@H]2[C@@H](CC(=O)N3CCC[C@H]3CO)O[C@]3(C(=O)N(Cc4ccc(I)cc4)c4ccccc43)[C@H]2C)cc1`, the composite z-score was 0.035 in [1]; 0.356 in [2]; -0.142 in assay [3]; 0.254 in assay [4]; 0.806 in assay [5]; 0.805 in [6]. In addition, the composite z-score is 1.22 in assay [7]; 0.357 in assay [9]; 0.281 in [10]; 1.56 in assay [11]; 1.53 in assay [15]; 0.0662 in assay [17]. The composite z-score was 0.982 in assay [18], 1.13 in assay [19] and 0.0152 in assay [20]. Besides, the z-score in [8] is -1.71 (inactive); in assay [12] it was -1.41 (inactive); in [13] it was -0.398 (inactive); in assay [14], -0.309 (inactive); in assay [16], 2.22 (inactive).

As for `COc1ccc(C(=O)Nc2cccc(CN3C(=O)[C@@]4(O[C@@H](CCO)[C@H]([Si](C)(C)c5ccc(OC)cc5)[C@H]4C)c4ccccc43)c2)cc1`, the composite z-score in [1] was 0.457; in [2] it was -0.0176; in assay [3], -0.0784; in assay [4], 0.19; in assay [5], 0.0782; in assay [6] it was -0.0498. Further, the composite z-score in assay [7] is 0.984; in assay [9], 0.0018; in assay [10] it was -0.216; in assay [11], 0.95; in [15], 1.35; in [17], 0.0005. The results for the composite z-score in [18], in [19] and in [20] were 0.297, 0.0772 and -0.155, respectively. Besides, the z-score was -3.53 (inactive) in assay [8]; 0.324 (inactive) in [12]; -9.44 (active) in assay [13]; 0.2 (inactive) in assay [14]; 1.68 (inactive) in assay [16].

As to `[N-]=[N+]=NCc1ccccc1C[C@@]1(C(=O)O)N=C(c2ccc(OCCCO)cc2)O[C@@H]1c1ccccc1`, the composite z-score in assay [1] is 0.673; in assay [2], -0.231; in assay [3], -0.134; in [4], -0.927; in assay [5], -0.0526; in assay [6], 1.86. For the same molecule, the composite z-score was 0.754 in assay [7]; 0.0724 in assay [9]; -0.226 in assay [10]; 0.244 in assay [11]; 2.45 in [15]; 0.0424 in assay [17]. The composite z-score in assay [18] is -0.811; in assay [19] it was -0.364; in assay [20], -0.221. In addition, the z-score in assay [8] was -1.08 (inactive); in [12], -0.921 (inactive); in [13], -1.23 (inactive); in assay [14] it was -1.22 (inactive); in assay [16], 0.41 (inactive).

With `O=C1O[C@H](c2ccccc2)[C@H](c2ccccc2)N2[C@H]1[C@@H](C(=O)Nc1nc3ccccc3s1)[C@]1(C(=O)Nc3ccc(C#CCCO)cc31)[C@H]2c1ccccc1OCCO`, the composite z-score in [1] is -0.246; in [2], 1.25; in assay [3] it was -0.038; in assay [4] it was 0.502; in [5], 1.35; in assay [6], 1.69. Also, the composite z-score in [7] turned out to be 1.06; in assay [9], 0.599; in assay [10], 0.0757; in assay [11] it was 1.47; in [15], 2.85; in assay [17], 0.0459. Besides, the composite z-score in assay [18] worked out at 0.244; in [19], 0.912; in assay [20], 0.0381. In addition, the z-score in assay [8] was -1.51 (inactive); in assay [12], 0.764 (inactive); in assay [13] it was -1.98 (inactive); in [14], 2.62 (inactive); in assay [16], 2.96 (inactive).

In the case of `CCCCC(=C=CC[C@@H](O)c1ccc(OCCO)cc1)C[C@@H](O)c1cc(Cl)cc(Cl)c1O`, the composite z-score in [1] is -0.12; in [2], 0.0464; in assay [3] it was -0.0924; in [4] it was 0.458; in assay [5], -0.0054; in assay [6] it was 1.26. Also, the composite z-score is 0.597 in assay [7]; 0.0049 in assay [9]; 0.0007 in [10]; 0.21 in assay [11]; 1.36 in assay [15]; -0.057 in assay [17]. The results for the composite z-score in assay [18], in [19] and in [20] were 0.988, -0.174 and 0.24, respectively. For the same molecule, the z-score in assay [8] is -2.98 (inactive); in [12], -2.58 (inactive); in assay [13], -6.3 (inactive); in assay [14], -1.39 (inactive); in assay [16] it was 1.97 (inactive).
